# Screening data as filed in PubChem BioAssay.
# Shown are actives, neighbours in structure and some others; about 7.5% of the full set was active somewhere.
# ELG1 genotox: inducers of genotoxicity in HEK293T ELG1-luciferase cells; HEK293T ELG1-luciferase reporter, luminescence, 16 h; Potency, µM (top dose mostly 46 µM), without a hit: top-dose activity change, positive = activation, actives largely listed as activators; AID 504466; actives 1.3% (n = 330,000); also: % of control where 0% means no effect; nearly all actives have a fitted effect of over 60% in size
#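 Luminescence read-out: rising ELG1-luciferase signal, reflecting elevated ELG1 protein under genetic stress, flags genotoxic compounds. Cells were treated for 16 hr at 37 °C before ONE-Glo detection.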
# SMN2 splice enh: enhancers of SMN2 splice variant expression; Potency, µM (titrated, usually from 46.1 µM), inactives show at the top dose activity change, positive = activation, most hits filed as activators; actives 2.8% (n = 210,000); HEK293 SMN2-luciferase splicing reporter, luminescence, 30-36 h; AID 1458; also: % of control where 0% means no effect; nearly all actives have a fitted effect of over 55% in size
#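 HEK293 cells carry an SMN2 […]–luciferase reporter in which exon 7 inclusion puts luciferase in frame. Cells were plated 10-12 h before compound addition, then incubated 30-36 h at 37C. ONE-Glo luminescence was read; sodium butyrate at 4.5 mM final served as control.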
# Rab9 prom act: activators of Rab9 promoter. actives 2.8% (n = 320,000). Huh7 Rab9 promoter-luciferase reporter, luminescence, 24 h. Potency, µM (series often up to 9.22 µM), inactives show top-dose activation, negative = inhibition, hits mostly activators; also: % of control where 0% means no effect; nearly all actives have a fitted effect of over 60% in size
#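 Promoter activation is measured as luciferase luminescence in Huh7 cells stably transfected with a Rab9 promoter–luciferase construct, following 24 h compound exposure at 37 °C and 10 min reagent incubation at ambient temperature.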
# KinaseGlo FLuc: counter-screen: inhibitors of Kinase-Glo firefly luciferase | AID 1379 | Potency, µM (series often up to 38.3 µM), for inactives: top-dose activity change, negative = inhibition, usual class: inhibitors | actives 0.28% (n = 200,000) | Q27757 | Kinase-Glo luciferase, ATP luminescence, 8 min; also: % is scaled to controls: 0 for no effect and ±100 for the full control effect; nearly all actives have a fitted effect of over 60% in size
#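 Inhibition of Kinase-Glo luciferase light generation was assessed at 10 uM ATP in pH 7.2 imidazole buffer, with luminescence measured after eight minutes at ambient temperature.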
# NPC1 promoter act: activators of NPC1 promoter; Potency, µM (highest dose often 9.22 µM), for the others: top-dose activation, most hits filed as activators; AID 485313; Huh7 NPC1 promoter luciferase reporter, 24 h; actives 2.4% (n = 320,000); also: % of control where 0% means no effect; nearly all actives have a fitted effect of over 60% in size
#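 Cells: Huh7 expressing luciferase under the NPC1 promoter, 1500/well. Seeded 2 h, compound added, incubated 24 h at 37 °C. Luciferase reagent, 10 min ambient, then luminescence.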
# FLuc counter: firefly luciferase modulation, counter-screen for miR-21 project; AID 588342; Potency, µM (top dose mostly 57.5 µM), inactives show top-dose activity change, negative = inhibition, most hits filed as inhibitors; P08659; actives 6.9% (n = 360,000); purified FLuc, Km substrates, luminescence inhibition;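 also: plate controls were vehicle for no effect and reference inhibitor for full effect; nearly all actives have a fitted effect of over 55% in size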
# Target sequence (P08659 whole entry, looked up): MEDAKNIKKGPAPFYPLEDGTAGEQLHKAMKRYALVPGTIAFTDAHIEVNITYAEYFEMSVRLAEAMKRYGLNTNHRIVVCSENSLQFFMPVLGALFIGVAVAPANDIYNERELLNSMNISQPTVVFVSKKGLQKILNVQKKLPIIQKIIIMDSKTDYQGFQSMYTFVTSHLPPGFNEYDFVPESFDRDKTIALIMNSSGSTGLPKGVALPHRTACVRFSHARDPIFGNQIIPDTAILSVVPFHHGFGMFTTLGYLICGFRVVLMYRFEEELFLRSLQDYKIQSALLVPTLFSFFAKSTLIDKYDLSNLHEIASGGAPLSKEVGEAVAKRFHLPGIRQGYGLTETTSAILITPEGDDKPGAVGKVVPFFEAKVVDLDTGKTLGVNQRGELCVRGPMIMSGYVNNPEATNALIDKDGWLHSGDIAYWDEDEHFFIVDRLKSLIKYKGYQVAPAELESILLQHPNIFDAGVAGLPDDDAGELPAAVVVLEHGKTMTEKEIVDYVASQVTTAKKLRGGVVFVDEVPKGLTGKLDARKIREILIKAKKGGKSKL
#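 Purified P. pyralis luciferase (10nM final) with 10uM D-luciferin and 10uM ATP (Km levels) in 50mM Tris acetate pH 7.5, 10mM Mg acetate, 0.01% Tween-20, 0.05% BSA; qHTS 6-point titration, ~60 µM downward; luminescence read.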
# * = called active by the depositor; ? = inconclusive; · = not tested or not shown; [ ] = another dose, or the depositor's remark. Calls follow the shape of the dose curve; as a rule, active = well fitted curve in the direction sought with a large enough effect; inconclusive = small, poorly fitted or top-dose-only effect, or another doubt; inactive = no such curve, though single readings can be large; an effect the other way counts as inactive or inconclusive. Potency is read from the fitted curve at half-maximal effect.
SMILES,ELG1 genotox,SMN2 splice enh,Rab9 prom act,KinaseGlo FLuc,NPC1 promoter act,FLuc counter
CC1=Nc2ccc(C)cc2/C1=C/c1c(N)n2c(S(=O)(=O)C(C)C)nsc2nc1=O,-3%,20%,3%,0%,1%,?
CN(C)CCCNc1oc(/C=C/c2ccc(F)cc2)nc1C#N,·,-6%,·,·,·,-3%
CCN1CCN(C(=O)c2cnn(-c3cccc(C)c3)c2C2CCN(C(=O)OC(C)(C)C)CC2)CC1,·,·,·,·,·,-4%
O=C(Nc1ccc(N2CCOCC2)c(Cl)c1)c1ccccc1Cl,?,·,?,1%,26%,27µM*
Oc1cc2ccccc2cc1-c1n[nH]c(=S)o1,8%,6%,14%,-4%,2%,?
CCOc1ccc(C(=O)NCCc2csc(-c3cccnc3)n2)cc1,·,·,·,·,·,21µM*
Cc1ccc(N=Cc2c(O)c3ccccc3n(C)c2=O)cc1,3%,·,12%,·,-2%,0.43µM*
Nc1ccc(C(=O)N/N=C/c2sc(N3CCOCC3)nc2-c2ccccc2)cc1,5%,?,-1%,-5%,0%,?
Cc1nc2ccc(NC(=O)c3ccc([N+](=O)[O-])cc3)cc2s1,8%,-14%,13%,3%,11%,-2%
COc1ccc(NC(=O)Nc2cccc(OC)c2)cc1,·,·,·,-10%,·,·
Cc1ccc(C(=O)Nc2nc(C)c(C(=O)Nc3ccc4c(c3)CCC4)s2)cc1,18µM*,5.6µM*,-4%,-15%,-13%,15µM*
Clc1ccc2nc(-c3ccccc3)[nH]c2c1,·,·,·,11µM*,·,·
CSc1ccc(/C=C/C(=O)c2ccc(NC(=O)C(C)C)cc2)cc1,-2%,-14%,-10%,-2%,-2%,9.5µM*
CCCCOc1ccc(C(=O)Nc2ccc(CN3CCOCC3)cc2)cc1,-1%,·,-24%,·,-10%,?
CCN(CC)C(=N)/C(C#N)=N/Nc1ccc(C)cc1,?,·,2µM*,·,2µM*,9.5µM*
O=C(CCNC(=O)c1ccccc1Cl)NCCCSc1ccccc1,0%,·,-3%,·,1%,-2%
O=C(Nc1cccc(F)c1)[C@H](CSCc1ccccc1)N1Cc2ccccc2C1=O,·,-3%,·,·,·,-4%
COC(=O)[C@@]1(Cc2ccccc2)[C@H]2C(=O)N(C)C(=O)[C@H]2[C@H]2CN=C(SC)N21,2%,·,·,·,·,·
Cc1cc(Br)ccc1NC(=O)c1sc2nc3n(c(=O)c2c1C)CCCC3,·,·,·,·,·,-14%
Cc1cccc(-n2ncc3c(N(C)C4CCCCC4)ncnc32)c1,0.46µM*,·,-8%,·,-11%,0.17µM*
CCN(CC)C(=O)CSc1ncnc2c1nnn2-c1ccc(OC)cc1,4%,-27%,1%,-8%,-2%,?
COc1cccc(-c2nnc(Nc3nc4c(F)cccc4s3)o2)c1,11%,11µM*,3.2µM*,-2%,2.8µM*,4.8µM*
COc1ccc(C(=O)Nc2cccc(-c3ccc(N4CCOCC4)nn3)c2)cc1OC,10%,·,2.8µM*,·,?,0.76µM*
COc1ccc(/C=C2\SC(=S)N(CC(=O)N3CCN(C)CC3)C2=O)cc1,0%,·,-6%,·,-3%,11µM*
Cc1nc(NS(=O)(=O)c2ccccc2)sc1C(=O)N/N=C/c1ccccc1,3%,·,2%,·,1%,9.5µM*
COc1cccc(C(=O)C2CN(c3ccccc3)CC2c2ccc(Cl)cc2)c1 (stereo not drawn),-8%,-26%,-6%,-1%,1%,19µM*
O=C(CCN1C(=O)/C(=C\C=C\c2ccccc2)SC1=S)Nc1cccc(C(=O)O)c1,?,·,?,·,3.2µM*,0.95µM*
COc1cc(NC(=O)c2oc3ccccc3c2C)ccc1NC(=O)c1ccco1,-6%,·,?,·,25%,5.4µM*
Cc1cc2nc3ccc(=[N+](C)C)cc-3sc2cc1N,-2%,·,14%,·,12%,17µM*
Brc1ccc(OCCCOc2cccc3cccnc23)cc1,7%,·,1%,·,1%,?
